The whole screen tested about 290,000 compounds, of which about 110 (0.038%) were called active. Inconclusive results (about 3%) are left out. The list comes from a sample in which actives are over-represented; it also holds similar structures and randomly drawn compounds. A number with no mark means an inactive call. Calls follow the shape of the dose curve; as a rule, active = well fitted inhibition curve with a large enough effect in the polarisation, with a control signal flat (not every such curve was filed as active); inconclusive = small, poorly fitted or top-dose-only effect, or effect the other way, or a change in a side signal; inactive = no such curve, though single readings can be large or run the other way; the % refers to the polarisation.
Each compound was assayed against Histone-lysine N-methyltransferase 2A (Homo sapiens) (UniProt Q03164) (assay: qHTS Fluorescence Polarization Assay for Inhibitors of MLL CXXC domain - DNA interaction). Conditions: MLL-CXXC / FITC-HOXA9 DNA fluorescence polarization; series mostly up to 115 µM; activity change, negative = inhibition: at the top concentration.
Histone-lysine N-methyltransferase 2A (Homo sapiens), sequence (Q03164 whole entry, looked up, the tested form may be a part): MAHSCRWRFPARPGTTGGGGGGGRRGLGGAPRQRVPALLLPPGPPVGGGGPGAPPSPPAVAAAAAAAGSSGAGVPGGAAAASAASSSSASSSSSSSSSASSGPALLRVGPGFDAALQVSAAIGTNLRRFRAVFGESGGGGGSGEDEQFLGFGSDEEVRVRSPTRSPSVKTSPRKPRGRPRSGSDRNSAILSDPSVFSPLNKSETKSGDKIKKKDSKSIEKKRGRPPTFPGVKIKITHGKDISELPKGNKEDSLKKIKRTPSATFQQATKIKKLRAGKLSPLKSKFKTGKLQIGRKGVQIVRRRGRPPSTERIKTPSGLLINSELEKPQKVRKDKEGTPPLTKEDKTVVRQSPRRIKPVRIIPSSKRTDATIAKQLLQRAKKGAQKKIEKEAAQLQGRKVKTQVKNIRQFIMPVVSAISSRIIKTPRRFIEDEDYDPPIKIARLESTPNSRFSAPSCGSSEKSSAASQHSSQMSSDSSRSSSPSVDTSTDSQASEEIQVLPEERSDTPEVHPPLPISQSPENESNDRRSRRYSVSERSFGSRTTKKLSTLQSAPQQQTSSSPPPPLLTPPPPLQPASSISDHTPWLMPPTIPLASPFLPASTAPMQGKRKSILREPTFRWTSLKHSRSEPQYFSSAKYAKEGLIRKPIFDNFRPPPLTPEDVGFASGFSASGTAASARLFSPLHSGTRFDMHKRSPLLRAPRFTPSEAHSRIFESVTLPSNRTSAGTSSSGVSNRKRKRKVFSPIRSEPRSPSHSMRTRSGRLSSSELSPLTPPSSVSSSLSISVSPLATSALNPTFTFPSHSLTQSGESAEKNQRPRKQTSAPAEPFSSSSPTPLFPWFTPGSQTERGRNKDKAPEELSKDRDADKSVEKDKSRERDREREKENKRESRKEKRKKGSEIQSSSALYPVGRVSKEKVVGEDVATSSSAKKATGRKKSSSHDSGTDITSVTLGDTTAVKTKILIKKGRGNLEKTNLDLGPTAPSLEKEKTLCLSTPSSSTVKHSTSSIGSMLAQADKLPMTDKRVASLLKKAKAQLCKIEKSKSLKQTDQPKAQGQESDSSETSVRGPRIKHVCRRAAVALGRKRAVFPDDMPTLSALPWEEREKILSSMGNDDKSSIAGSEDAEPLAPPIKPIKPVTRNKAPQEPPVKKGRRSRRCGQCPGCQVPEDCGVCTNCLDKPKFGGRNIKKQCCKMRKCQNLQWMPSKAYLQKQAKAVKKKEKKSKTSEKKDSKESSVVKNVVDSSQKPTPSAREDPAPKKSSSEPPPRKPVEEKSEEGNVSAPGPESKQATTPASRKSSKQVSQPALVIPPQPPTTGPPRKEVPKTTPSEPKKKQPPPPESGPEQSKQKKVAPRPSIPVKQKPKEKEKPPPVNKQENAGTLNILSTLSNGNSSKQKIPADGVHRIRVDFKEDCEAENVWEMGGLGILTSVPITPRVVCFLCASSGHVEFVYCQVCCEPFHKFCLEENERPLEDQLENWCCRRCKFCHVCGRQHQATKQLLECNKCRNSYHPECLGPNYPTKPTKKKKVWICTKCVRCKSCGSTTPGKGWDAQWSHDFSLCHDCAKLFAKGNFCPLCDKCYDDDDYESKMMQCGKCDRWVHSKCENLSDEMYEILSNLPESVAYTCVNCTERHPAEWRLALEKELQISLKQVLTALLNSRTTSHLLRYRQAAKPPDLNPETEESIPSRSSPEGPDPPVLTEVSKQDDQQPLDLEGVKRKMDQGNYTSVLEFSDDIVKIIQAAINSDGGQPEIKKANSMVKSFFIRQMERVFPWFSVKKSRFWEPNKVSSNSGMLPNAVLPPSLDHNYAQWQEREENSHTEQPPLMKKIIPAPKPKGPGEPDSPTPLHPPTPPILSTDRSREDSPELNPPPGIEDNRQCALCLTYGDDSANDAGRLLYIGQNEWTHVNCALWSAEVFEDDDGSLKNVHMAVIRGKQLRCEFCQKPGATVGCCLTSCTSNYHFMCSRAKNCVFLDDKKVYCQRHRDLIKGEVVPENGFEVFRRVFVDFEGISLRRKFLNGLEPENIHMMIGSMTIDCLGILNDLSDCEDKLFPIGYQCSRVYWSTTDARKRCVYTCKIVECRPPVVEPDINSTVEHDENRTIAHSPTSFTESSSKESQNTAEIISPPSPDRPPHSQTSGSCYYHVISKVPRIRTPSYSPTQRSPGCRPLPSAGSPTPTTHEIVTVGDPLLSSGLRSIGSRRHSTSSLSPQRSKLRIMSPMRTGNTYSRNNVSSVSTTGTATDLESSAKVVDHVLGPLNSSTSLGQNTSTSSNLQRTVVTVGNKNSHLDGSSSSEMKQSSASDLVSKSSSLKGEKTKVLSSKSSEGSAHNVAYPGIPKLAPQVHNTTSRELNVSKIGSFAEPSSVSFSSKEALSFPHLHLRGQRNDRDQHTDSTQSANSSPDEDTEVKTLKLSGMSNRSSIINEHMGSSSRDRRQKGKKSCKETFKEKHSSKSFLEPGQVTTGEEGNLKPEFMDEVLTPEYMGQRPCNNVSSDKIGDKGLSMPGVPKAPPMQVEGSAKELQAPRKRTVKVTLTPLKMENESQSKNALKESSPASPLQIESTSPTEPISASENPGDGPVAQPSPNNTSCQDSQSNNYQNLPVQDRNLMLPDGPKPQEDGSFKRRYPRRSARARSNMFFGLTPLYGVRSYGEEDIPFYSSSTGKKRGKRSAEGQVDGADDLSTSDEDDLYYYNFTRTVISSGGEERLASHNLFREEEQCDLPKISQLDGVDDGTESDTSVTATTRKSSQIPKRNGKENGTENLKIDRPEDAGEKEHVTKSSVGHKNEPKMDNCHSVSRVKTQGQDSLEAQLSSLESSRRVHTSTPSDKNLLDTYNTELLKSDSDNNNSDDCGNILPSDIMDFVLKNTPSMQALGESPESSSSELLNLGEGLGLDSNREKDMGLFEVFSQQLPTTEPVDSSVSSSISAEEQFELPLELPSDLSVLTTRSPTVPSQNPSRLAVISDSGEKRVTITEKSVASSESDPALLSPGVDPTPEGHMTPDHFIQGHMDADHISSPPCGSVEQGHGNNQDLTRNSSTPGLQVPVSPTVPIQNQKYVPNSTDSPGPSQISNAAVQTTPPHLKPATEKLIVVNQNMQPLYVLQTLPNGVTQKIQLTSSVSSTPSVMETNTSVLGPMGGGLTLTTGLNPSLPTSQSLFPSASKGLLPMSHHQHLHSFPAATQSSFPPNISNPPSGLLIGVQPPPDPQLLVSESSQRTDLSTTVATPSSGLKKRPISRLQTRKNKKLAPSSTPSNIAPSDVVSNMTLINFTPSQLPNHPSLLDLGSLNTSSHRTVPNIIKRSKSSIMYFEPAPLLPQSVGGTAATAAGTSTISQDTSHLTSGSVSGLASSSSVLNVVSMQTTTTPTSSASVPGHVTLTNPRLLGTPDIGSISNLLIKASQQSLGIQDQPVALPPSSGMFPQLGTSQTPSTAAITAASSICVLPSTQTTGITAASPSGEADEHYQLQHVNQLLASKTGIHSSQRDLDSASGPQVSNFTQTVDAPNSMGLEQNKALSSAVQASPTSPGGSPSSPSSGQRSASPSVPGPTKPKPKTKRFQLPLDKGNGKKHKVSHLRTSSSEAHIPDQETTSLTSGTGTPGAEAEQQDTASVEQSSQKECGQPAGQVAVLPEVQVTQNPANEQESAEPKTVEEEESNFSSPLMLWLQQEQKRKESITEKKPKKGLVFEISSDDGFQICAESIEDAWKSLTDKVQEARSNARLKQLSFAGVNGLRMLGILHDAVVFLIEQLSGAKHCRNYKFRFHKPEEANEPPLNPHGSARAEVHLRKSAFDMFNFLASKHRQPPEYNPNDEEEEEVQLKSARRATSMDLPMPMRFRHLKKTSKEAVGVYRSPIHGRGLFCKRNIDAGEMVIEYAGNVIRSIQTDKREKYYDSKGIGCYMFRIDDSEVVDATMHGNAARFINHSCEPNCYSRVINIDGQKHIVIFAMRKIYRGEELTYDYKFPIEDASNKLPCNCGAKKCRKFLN
Source text: NIH Chemical Genomics Center [NCGC] NIH Molecular Libraries Probe Production centers Network [MLPCN] MLPCN Grant: DA027717-01A1 Assay Submitter (PI): John Bushweller NCGC Assay Overview: The MLL (Mixed Lineage Luekemia) gene is involved in chromosomal translocation that results in either acute lymphoid leukemia (ALL) or acute myeloid leukemia (AML). Chromasomal translocation of MLL gene is responsible for the fusion of N-terminal MLL to more than 60 different partner genes in frame. Many of the MLL partner genes contain transcription activation domains or function as transcriptional activators. Despite the heterogeneity of fusion partners, the N-terminus of MLL fusion proteins always consists of the N-terminal menin binding motif and the CXXC domain. The MLL-CXXC domain specifically recognizes unmethylated CpG sequences of the HOX-A gene. Disruption of the MLL-CXXC and HOX-A gene interaction leads to down regulation of HOX-A gene expression and may potentially reverse leukemogenesis. We have miniaturized and optimized an in-vitro assay to screen for inhibitors of the MLL-CXXC domain and HOX-A DNA interaction, which could have utility in MLL fusion leukemias.
The affinity purified MLL-CXXC domain, unlabeled HOX-A9 DNA strand, fluorescein (FLSN) labeled HOX-A9 DNA strand were kindly supplied by the laboratory of Dr. John Bushweller, University of Virginia. All reagents were stored in single use aliquots at -80C. Assay Reagents: Assay buffer: 50 mM TRIS-HCl pH 7.5, 50 mM NaCl, 1 mM DTT. Add 0.05% BSA prior to reaction setup. Assay Procedure: 1.Dispense 1 ul of a 7 uM MLL-CXXC solution prepared in assay buffer into column 1-48. 2.Transfer 23 nl of compounds and unlabeled HOX-A9 per well. 3.Incubate for 5 minutes at ambient. 4.Dispense 1ul of a 50 nM FLSN-HOX-A9 solution prepared in assay buffer into columns 1-48 5.Centrifuge for 30 seconds at 1000 RPM. 6.Incubate for 30 minutes at ambient. 7.Read using the Envision reader fluorescent polarization protocol.
Potency is read from the fitted curve at half-maximal effect.

Compound	activity change, negative = inhibition [%]	Potency
O=C(Nc1ncc([N+](=O)[O-])s1)C1COc2ccccc2O1 (stereo not given)	7.99	
COc1ccc(CCNS(=O)(=O)c2cn(C)nc2C)cc1	8.13	
Cc1cc(C)c2nc(N3CCC(C(=O)NCCN4CCOCC4)CC3)sc2c1	-5.32	
Cc1cccn2c(=O)c3cc(C(=O)NCCN4CCOCC4)c(=N)n(Cc4cccnc4)c3nc12	2.89	
COc1ccc(NS(=O)(=O)c2cc(C(=O)Nc3ccccc3C(=O)O)ccc2C)cc1	-16.7	
CCCOc1ccc(-c2c(C(=O)N/N=C/c3ccco3)nnn2-c2nonc2N)cc1	1.47	
CC(C)c1ccc(/C=C2\NC(=O)NC2=O)cc1	1.65	
Cc1ccc(S(=O)(=O)NCCCn2ccnc2)cc1C(=O)NC(C)C	-5.36	
CCC1CCCCN1C(=S)Nc1ccc(S(=O)(=O)Nc2ncccn2)cc1 (stereo not given)	11	
CCOC(=O)/C(N=Nc1cc(C(=O)O)cc(C(=O)O)c1)=C(\O)CCl		25.1 µM (active)
C/C(=N\NC(=O)c1ccoc1C)c1ccccc1O	21.1	
COc1cc(/C=C2/C(=O)NN(c3cccc(Cl)c3)C2=O)cc(Br)c1O	-14.9	
CC(=O)c1ccc(OCC(O)CN2CCN(S(=O)(=O)c3cccc(Br)c3)CC2)cc1 (stereo not given)	2.81	
O=C(NCCCN1CCOCC1)C1CCCN(S(=O)(=O)N2CCCCC2)C1 (stereo not given)	0.988	
CCc1ccccc1NC(=S)Nc1cc(OC)c(NC(=O)C(C)C)cc1OC	3.05	
O=C(Cc1ccc(Cl)cc1)NC(=S)Nc1ccccc1O	15	
COC(=O)c1cc(S(=O)(=O)Nc2ccc(C)c(F)c2)c[nH]1	5.77	
CC(=O)N(C)c1ccc(NC(=O)Nc2cccc3ccccc23)cc1	-9.5	
Cn1c(N2CCOCC2)c(C=O)c2ccccc21	-5.67	
C[C@H](NC(=O)C1CCN(S(=O)(=O)c2ccccc2)CC1)C(=O)NCc1ccccc1	-1.11	
O=C1C2CCCN2C(=O)N1CCCCN1CCN(c2cccc(C(F)(F)F)c2)CC1 (stereo not given)	-0.642	
COc1cc2c(cc1OC)[C@@H](Cc1cc(OC)c(OC)c(OC)c1)[N+](C)(CCCOC(=O)CC/C=C/CCC(=O)OCCC[N+]1(C)CCc3cc(OC)c(OC)cc3[C@H]1Cc1cc(OC)c(OC)c(OC)c1)CC2 (stereo not given in full)	-5.96	
CC(=O)c1ccc(NC(=O)Cn2c(=O)oc3ccccc32)cc1	-3.9	
COc1ccc(NC(=O)CC2C(=O)NC3CCCCC3N2C(=O)c2ccc(F)cc2)cc1 (stereo not given)	18.1	
O=S1(=O)CCO[C@H]2Cc3ccccc3[C@H]2N1Cc1ccccc1	-1.12	

Compound	activity change, negative = inhibition [%]	Potency
CCOc1ccc(S(=O)(=O)N2CCCC(C(=O)N3CCC(C(N)=O)CC3)C2)cc1Cl (stereo not given)	2.08	
O=C(CN1CCC(NC(=O)C2CC2)CC1)Nc1ccccc1[N+](=O)[O-]	2.95	
O=C(CCn1nnc2ccccc21)OCC(=O)c1ccc([N+](=O)[O-])cc1	-0.286	
COc1cc(CN2CCCC(C(=O)c3ccc(SC)cc3)C2)cc(Cl)c1O (stereo not given)	14.6	
COc1cccc(CNC(=O)COc2cc(O)c3c(c2)OC(C)(C)CC3=O)c1	4.19	
Cc1cccc(NS(=O)(=O)c2ccc([N+](=O)[O-])cc2)n1	0.441	
Cc1cc(N=Nc2ccc3ccccc3c2)ccc1O	-3.97	
O=C(Nc1cccc(-n2cnnn2)c1)c1cccnc1	2.3	
Cc1c(CN2CCC(n3nccc3NC(=O)CCc3ccccc3)CC2)cnn1C	6.67	
NC(=O)C1CCN(C(=O)/C(=C/c2ccco2)NC(=O)c2ccccc2)CC1	4.99	
[2H]C(CCOS(N)(=O)=O)c1ccccc1 (stereo not given)	-2.68	
Cc1cccc(S(=O)(=O)N2CN(CC3CCCO3)c3nc4ccccc4nc32)c1 (stereo not given)	3.53	
CC(C)CNC(=O)C(=O)NCC(c1ccc2c(c1)OCO2)N1CCOCC1 (stereo not given)	-11.6	
Cc1ccc(-c2noc(CNC(=O)c3ccoc3C)n2)cc1	-2.13	
COc1ccc(C(=O)NC(C)CCc2ccccc2)c(OC)c1 (stereo not given)	-5.8	
COc1ccc(OCCn2ccnc2C)cc1	-0.496	
Cc1c(CNCCc2ccccc2)c(C(=O)O)c(C)n1-c1ccccc1	-4.55	
CCN(CC)c1ccc(C(=O)Nn2c(C)nc3ccccc3c2=O)cc1		inactive
CCOC(=O)c1cccc(NC(=O)C2CCN(c3ncnc4c3nc3n4CCCCC3)CC2)c1	1.78	
Cc1nn(C(C)(C)C)c(OC(=O)CC(C)C)c1S(=O)(=O)c1ccccc1	-2.57	
COc1ccc(N(C(=O)CNC(=O)c2ccco2)C(C(=O)NCC2CCCO2)c2ccccc2)cc1Cl (stereo not given)	-5.18	
CC1CCC(NS(=O)(=O)c2ccc3c(c2)CC(=O)N3)CC1 (stereo not given)	5.85	
Cc1cccc(OCC(O)CN2CCN(S(=O)(=O)c3ccc(C)cc3C)CC2)c1 (stereo not given)	-3.59	
C#CCOc1ccc(/C=C2/C(=O)NN(c3ccccc3)C2=O)cc1OC	3.2	
COc1ccc(C)cc1N(C(=O)Cn1nnc(-c2ccc(C)o2)n1)C(C(=O)NC1CCCC1)c1ccncc1 (stereo not given)	-1.23	
